Laboratory results as given in PubChem BioAssay (Tox21).
Records with an inconclusive call do not appear. Entries that show only a call come without a potency. Values without a mark were called inactive. Activity calls are given as the source filed them. Calls come from the whole dose curve; as a rule, active = well fitted cell-killing curve with a large enough effect in the repeat runs; inconclusive = weak or mixed curves, or effect the other way; inactive = flat fitted curve, though single readings scatter.

Assay: cAMP Responsive Elements (CRE) small molecule antagonists, cell-based qHTS assay: qHTS cell viability counter screen (AID 2060913); note: nearly all actives have a fitted effect of over 40% in size
Details: CRE-bla HEK293T viability, CellTiter-Glo luminescence, 5 h; series mostly up to 92.4 µM
In short: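 Cytotoxicity read in the same wells as the CRE-bla HEK293T antagonist assay: after 3 h compound with 0.25 uM NKH477 final and 2 h beta-lactamase substrate, CellTiter-Glo luminescence measured.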
Potency is the fitted concentration of half-maximal effect.

Row | Compound | Potency | viability change, negative = cytotoxic
1 | CCCCNc1ccc(C(=O)OCCOCCOCCOCCOCCOCCOCCOCCOCCOC)cc1 | inactive | 
2 | Clc1nc2ccccc2s1 | inactive | 
3 | Nc1ccc2c(c1)CN1C(=O)c3ccccc3C1=N2 |  | -16.9% [at 18.9 µM]
4 | Cc1ccc(S(=O)(=O)NC(=O)NN2CC3CCCC3C2)cc1 (stereo not given) | inactive | 
5 | CC(C)(O)C(=O)O | inactive | 
6 | O=C(Nc1ccc(Cl)c(Cl)c1)C1CC1 | inactive | 
7 | CCCCCCCCCCCC(=O)N(C)CC(=O)O |  | 1.91% [at 8.39 µM]
8 | Nc1ccc(N)c2ccccc12 | inactive | 
9 | Cc1ccc(Cl)cc1 | inactive | 
10 | CN1CCN(CCC(=O)N2c3ccccc3Sc3ccc(C(F)(F)F)cc32)CC1 | inactive | 
11 | COc1cc(S(=O)(=O)O)c(C)cc1N=Nc1c(O)ccc2cc(S(=O)(=O)O)ccc12 | inactive | 
12 | COC(=O)[C@H]1[C@H]2C[C@@H]3c4[nH]c5cc(OC)ccc5c4CCN3C[C@H]2C[C@@H](OC(=O)COc2ccc(OC)cc2)[C@@H]1OC | inactive | 
13 | O=c1[nH]sc2cc(Cl)ccc12 | inactive | 
14 | O=C(NO)c1ccccc1 | inactive | 
15 | Cc1cc(C)c(O)c(C(C)(C)C)c1 | inactive | 
16 | OCC(CO)(CBr)CBr | inactive | 
17 | COc1ccc(N)c(OC)c1 | inactive | 
18 | Cc1ccc2ccc3cccc4ccc1c2c34 | inactive | 
19 | COc1c(N2CCNC(C)C2)c(F)cc2c(=O)c(C(=O)O)cn(C3CC3)c12 (stereo not given) | inactive | 
20 | N=C(N)S(=O)O | inactive | 

Row | Compound | Potency | viability change, negative = cytotoxic
21 | CC/C(C)=N\O[Si](C)(O/N=C(\C)CC)O/N=C(\C)CC | inactive | 
22 | S=C1NC=NC2N=CNC12 (stereo not given) | 3.06 µM (active) | 
23 | CC(=O)Oc1cccc(O)c1 | inactive | 
24 | NCc1cccc(C2CCN(C(=O)c3ccc(C#Cc4ccccc4F)o3)CC2)c1 | 68.6 µM (active) | 
25 | Cc1ccccc1N1C(=O)c2cc(S(N)(=O)=O)c(Cl)cc2NC1C (stereo not given) | inactive | 
26 | CCC(C)CCCC(C)(C)O (stereo not given) | inactive | 
27 | CC(=O)CC(C)C | inactive | 
28 | COC(OC)OC | inactive | 
29 | CC(=O)OCC(=O)[C@@]1(O)[C@H](C)C[C@H]2[C@@H]3CCC4=CC(=O)C=C[C@]4(C)[C@@]3(F)[C@@H](O)C[C@@]21C | inactive | 
30 | CCO[Si](CCCN=C=O)(OCC)OCC | inactive | 
31 | Nc1ccc2cc(S(=O)(=O)O)cc(O)c2c1N=Nc1ccccc1C(F)(F)F | inactive | 
32 | CC(=O)OCCc1ccccc1 | inactive | 
33 | CC(=O)Nc1ccc(S(=O)(=O)Cl)cc1 | inactive | 
34 | Cc1onc(-c2ccccc2)c1-c1ccc(S(N)(=O)=O)cc1 | inactive | 
35 | CC(C)c1nc(CN(C)C(=O)N[C@H](C(=O)N[C@@H](Cc2ccccc2)C[C@H](O)[C@H](Cc2ccccc2)NC(=O)OCc2cncs2)C(C)C)cs1 | inactive | 
36 | N#Cc1nc(Cl)c(Cl)c(Cl)c1Cl | inactive | 
37 | CC1(CN2CCC(n3c(=O)[nH]c4ccccc43)CC2)OCc2ccccc2-n2cccc21 (stereo not given) | inactive | 
38 | CC1(C)SC(C)(C)SC(C)(C)S1 | inactive | 
39 | CN(C)c1ccc(N=Nc2ccccc2C(=O)O)cc1 | inactive | 
40 | Cc1oc(=O)oc1COC(=O)[C@@H]1N2C(=O)[C@@H](NC(=O)[C@H](N)c3ccccc3)[C@H]2SC1(C)C | inactive | 
